From PubChem
VACV mCherry inh – inhibitors of vaccinia virus infection (mCherry reporter signal) | Potency, µM (doses to about 36.5 µM), actives largely listed as inhibitors | AID 720579 | 0.63% of 310,000 active | Vaccinia virus mCherry reporter infection, fluorescence; calls by dose curve; tested in A549 cells; further: nearly all actives have a fitted effect of over 35% in size
FMDV antiviral – foot and mouth disease virus antiviral activity; FMDV antiviral cell-based qHTS; Potency, µM (top dose mostly 57.9 µM), actives largely listed as inhibitors; 1.2% of 410,000 active; AID 1159524; calls by dose curve; tested in HEK293T cells; further: read-out not given here; nearly all actives have a fitted effect of over 45% in size
Vaccinia Venus – inhibitors of vaccinia virus (Venus reporter); 0.46% of 330,000 active; Potency, µM (doses to about 36.5 µM), actives largely listed as inhibitors; Vaccinia virus Venus reporter expression, fluorescence; AID 720580; calls by dose curve; tested in A549 cells; further: nearly all actives have a fitted effect of over 30% in size
HCMV inh – blocks human cytomegalovirus replication; HFF cells, HCMV-luciferase reporter, 72 h; active compounds read low; activity change, negative = inhibition, % at 57.5 µM; 4.5% of 410,000 active; AID 1259415; in the data active means activity change below about -60%; inconclusive means no clear call, values can overlap the other calls; inactive means above about -39%
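Luciferase read-out from HCMV-luciferase-infected HFFs (MOI 1 PFU/cell) 72 h post infection at 37C; compounds added after 16 h cell attachment; activity normalized between buffer-only basal and Salinomycin (10uM) inhibitor controls.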
Marburg entry inh – Marburg virus entry inhibition | Marburg virus pseudotyped entry inhibition, cell reporter | Potency, µM (highest dose often 37.8 µM), actives largely listed as inhibitors | 1.8% of 300,000 active | AID 540276; calls by dose curve; tested in HEK293 cells
LASV entry inh – inhibitors of Lassa virus binding or cell entry. Lassa virus pseudotype entry inhibition, cell reporter. Potency, µM (highest dose often 37.9 µM), hits mostly inhibitors. 1.2% of 300,000 active; calls by dose curve; tested in HEK293 cells; further: nearly all actives have a fitted effect of over 50% in size
Hits are given with their value; n = inactive; u = inconclusive; x = not tested or not shown; [ ] = remark or other dose. Sampled rows, rich in hits. Any-hit rate of the full collection: about 6.5%.

SMILES | VACV mCherry inh | FMDV antiviral | Vaccinia Venus | HCMV inh | Marburg entry inh | LASV entry inh
CCOc1ccccc1CNC(=O)CCC(=O)N1CCSc2ccccc21 | n | n | n | -74.8 | x | n
COc1ccc(/C=N/NC(=O)c2cc(-c3ccccc3)nc3ccccc23)c(OC)c1 | x | n | x | n | x | x
O=C(NCC1COc2ccccc2O1)c1ccc(Cl)c(S(=O)(=O)N2CCCC2)c1 (configuration not stated) | x | n | x | -68.7 | x | x
COc1cc(-c2noc(-c3ccc(N(C)C)c([N+](=O)[O-])c3)n2)cc(OC)c1OC | n | n | n | n | n | n
CC(C)Cn1c(N)c(S(=O)(=O)c2cccs2)c2nc3ccccc3nc21 | x | n | u | x | n | u
Cc1ccc2c(c1)c1ccc3c(c1n2C)C(=O)C=CC3=O | x | 32µM | x | u | x | x
CCOC(=O)c1c(NC(=S)N2CCN(C)CC2)sc2c1CCN(C(=O)OCC)C2 | n | n | n | -99 | u | n
COc1ccc(C(=O)/C=C/Nc2ccccn2)c(OC)c1 | n | n | n | n | u | u
COc1ccc(N2C(=O)[C@@H]3C[C@H]2CN3Cc2cccn2-c2nccs2)cc1Cl | n | n | n | x | x | x
COc1ccc(Cl)cc1NC(=O)C(C)n1nnc2sc3c(c2c1=O)CCCC3 (configuration not stated) | n | n | n | n | n | n
CS(=O)(=O)c1ccc(Sc2nc3ccccc3s2)c([N+](=O)[O-])c1 | u | 35µM | u | x | 11µM | u
COc1ccccc1C=NN=Cc1ccccc1O | n | n | n | n | u | u
Nc1c(Cl)cc(C(=O)NC2CC2)cc1Cl | n | n | n | n | 11µM | n
OC(c1ccc(F)cc1)c1ncc(-c2ccccc2Cl)[nH]1 (configuration not stated) | n | n | n | n | x | x
Cc1ccc(NC(=S)N2CCN(c3ccccn3)CC2)c(C)c1 | x | n | x | n | x | x
Cc1ccccc1OCC(O)CN1CCN(CCN2C(=O)c3cccc4cccc(c34)C2=O)CC1 (configuration not stated) | n | u | n | u | u | u
CC(=O)Nc1ccc(NC(=O)C(C)OC(=O)c2ccc(-n3cnnn3)cc2)cc1 (configuration not stated) | n | n | n | n | n | n
Cc1ccccc1N1CC(C(=O)O)CC1=O (configuration not stated) | n | n | n | -85 | n | n
Cc1ccc2cc(/C=N/NC(=O)[C@H]3C[C@@H]3c3ccccc3)c(Cl)nc2c1 | x | n | x | n | n | 0.0651µM
COc1ccc(/C=C/c2ccc3ccccc3n2)c(OC)c1 | n | x | n | x | x | x
CCOc1c(C(N)=O)c(-c2ccccc2)c2c(=O)[nH]c3ccccc3n12 | x | n | n | -60.2 | n | n
CCN(C(=O)COC(=O)/C=C/c1cnc2ccccc2n1)c1ccccc1 | x | n | x | -89.5 | x | x
CCOC(=O)c1c(C)oc2nc(C)nc(N(C)Cc3ccccc3)c12 | n | u | n | n | x | n
Cc1cc(C)n(CCC(=O)N/N=C/c2c(O)ccc3ccccc23)n1 | x | n | x | -83 | x | x
COc1ccc(-c2nc(CN3CCN(Cc4ccccc4)CC3)c(C)o2)cc1 | x | n | x | n | x | x
SMILES | VACV mCherry inh | FMDV antiviral | Vaccinia Venus | HCMV inh | Marburg entry inh | LASV entry inh
c1cc2c3c(cccc3c1)C(N1CCOCC1)=N2 | n | n | n | n | n | u
CC(Cc1ccccc1Sc1ccccc1)N(C)C (configuration not stated) | n | n | n | -63 | u | u
Cc1nc(C)c(C(=O)Nc2ccc(Oc3ccccc3)cc2)o1 | n | n | n | -89 | n | u
COc1cc2c(c(OC)c1OC)-c1ccc(OC)c(=O)cc1C(NC(=O)c1ccccc1)CC2 (configuration not stated) | u | n | u | -75 | u | u
Cc1ccc(CSc2nc(-c3ccc(C(C)(C)C)cc3)nc3cc(=O)[nH]n23)cc1 | n | n | n | -105.4 | x | n
O=C(CSc1nc2ccccc2n1Cc1ccccc1Cl)NCc1ccccc1 | n | n | n | n | x | u
O=C(NC(=S)N1CCOCC1)C12CC3CCC(CC(C3)C1)C2 | n | n | n | n | n | n
O=C(Nc1ccc2c(c1)OCO2)N[C@H]1CC[C@@]23CCCN2C(=O)CCC[C@H]3C1Cc1ccccc1 (some centres not stated) | x | x | x | n | x | x
Cc1cccc(N2CCN(C(c3ccccc3)c3nnnn3C(C)(C)C)CC2)c1C (configuration not stated) | x | n | x | n | u | 3.3µM
Cc1ccc(Sc2ncccc2COC(=O)Nc2ccccc2)cc1 | x | n | n | n | n | 16µM
COc1ccc(/C=N/Nc2cc(C)nc(-n3nc(C)cc3C)n2)c(OC)c1 | 6.31µM | 28.2µM | u | -98.2 | u | 20.6µM
NC(N)=NN=C1CCC(c2ccccc2)CC1 (configuration not stated) | n | 7.1µM | n | n | n | n
CNc1nc(N)c([N+](=O)[O-])c(NC2CCCCC2)n1 | n | n | n | n | n | u
Cc1ccc(/C=N/n2c(COc3ccccc3)n[nH]c2=S)cc1 | x | n | x | n | x | x
CCOc1ccccc1NC(=O)Cn1nnc(C(=O)NCc2ccco2)c1N | u | n | u | -90 | u | n
C=C1C=C(C(F)F)n2ncc(C(=O)NCc3ccc(F)cc3)c2N1 | n | x | n | x | x | x
COCCc1nn2c(=O)cc(COC(=O)c3ccc(C(C)(C)C)cc3)nc2s1 | n | u | n | n | x | n
Cc1cc(C)c(C)c(OCC(=O)Nc2ccc(S(=O)(=O)Nc3nc(C)cc(C)n3)cc2)c1 | n | n | n | n | n | n
CCOC(=O)NN=C1C[C@@H](O)[C@@H](O)[C@@H]2[C@H]3C(=O)N([C@@H](C)c4ccccc4)C(=O)[C@@H]3CC[C@H]12 | x | x | x | x | n | x
COc1cccc(CNC(=S)NC2CC2)c1 | n | n | n | n | n | n
COc1ccc2oc(C(=O)Nc3nc4ccc(S(C)(=O)=O)cc4s3)c(C)c2c1 | n | u | n | -60 | n | n
Cc1ccc(Sc2ncccc2COC(=O)Nc2c(C)cccc2C)cc1 | x | n | u | n | n | 2.8µM
COc1ccc(C2=NCC(C)n3c2c2ccccc2[n+]3[O-])cc1 (configuration not stated) | x | x | x | n | x | x
Cc1ccc(-c2nn3c(C)nnc3s2)cc1NC(=O)c1ccc(-c2cccc(Cl)c2)o1 | n | u | n | u | 9.2µM | u
